Test results published in PubChem BioAssay (NCI).
Compounds without any hit were thinned out: in the full panel of roughly 79,000, 15% have a hit. No stated cut-off is given here; in the data, active means growth inhibition above about 70%; inactive means the rest.

Key:
[1] = NCI Yeast Anticancer Drug Screen. Data for the rad50 strain (AID 155);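 further: 0% = growth of vehicle-only cultures of the same strain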; settings: S. cerevisiae rad50 strain growth inhibition; at 50.0 µM; active compounds read high
Method in brief: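 Vehicle-treated cultures provide the reference for the growth inhibition reported for compound-exposed, repair-deficient yeast.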

[2] = NCI Yeast Anticancer Drug Screen. Data for the mec2-1 strain (AID 157); settings: S. cerevisiae mec2-1 strain, at 50.0 µM, active compounds read high
Method in brief: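 Test agents were screened against the mec2-1 yeast strain, with defined DNA repair or cell cycle alteration. Growth was scored as inhibition against vehicle-only controls.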

[3] = NCI Yeast Anticancer Drug Screen. Data for the sgs1 mgt1 strain (AID 161);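 further: 0% = growth of cultures given vehicle only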; settings: S. cerevisiae sgs1 mgt1 strain, at 50.0 µM, active compounds read high
Method in brief: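 Inhibition of yeast growth, normalised to vehicle-treated controls, is reported for a strain bearing genetic alterations in DNA damage repair.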

[4] = NCI Yeast Anticancer Drug Screen. Data for the cln2 rad14 strain (AID 165);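 further: 0% = growth equal to vehicle treated cultures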; settings: S. cerevisiae cln2 rad14 strain, at 50.0 µM, active compounds read high
Method in brief: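 Growth of compound-exposed yeast (cln2 rad14 genotype) measured and expressed as inhibition relative to vehicle.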

[5] = NCI Yeast Anticancer Drug Screen. Data for the bub3 strain (AID 167); settings: S. cerevisiae bub3 mutant strain, at 50.0 µM, active compounds read high
Method in brief: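 Mutant yeast screening strain plus compound; vehicle-treated cultures serve as the 0% inhibition reference.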

[6] = NCI Yeast Anticancer Drug Screen. Data for the mlh1 rad18 strain (AID 175); settings: S. cerevisiae mlh1 rad18 strain growth inhibition; at 50.0 µM; active compounds read high
Method in brief: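 In this whole-cell yeast screen, a strain with altered DNA damage repair is challenged with compound, and its growth is measured against matched vehicle-treated controls.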

Measured: growth inhibition

COC(=O)C(C)Oc1ccc(OC#N)cc1 (stereo not given)
inactive: [1] -21.3% | [2] -14.1% | [3] 8.9% | [4] -3% | [5] 6.25% | [6] 23.5%

NC(C(=O)O)c1ccc([N+](=O)[O-])cc1 (stereo not given)
inactive: [1] -0.45% | [2] -14.1% | [3] 8.8% | [4] 7.25% | [5] -0.4% | [6] -14.7%

COC(=O)/C=C/C(=O)NC(N)=O
inactive: [1] -19.6% | [2] -41.2% | [3] -22.1% | [4] 9.95% | [5] -17.2% | [6] -8.05%

N#Cc1c(N)sc(=S)c2c1CCCC2
inactive: [1] 9.65% | [2] 9.85% | [3] 29.4% | [4] 1.8% | [5] -2.05% | [6] 11.4%

CN(C)c1ccc2oc(=O)c3ccccc3c2c1
inactive: [1] 6.05% | [2] 7.55% | [3] 1.55% | [4] -2% | [5] 0.5% | [6] -33%

COc1cc(-c2ccc(NC(=O)NC3CC3)c(OC)c2)ccc1NC(=O)NC1CC1
inactive: [1] -26.9% | [2] -23.2% | [3] -24.1% | [4] 3.15% | [5] -25.2% | [6] -25.8%

COC(=O)Nc1cccc(Cl)c1OC
inactive: [1] 8.6% | [2] -21.4% | [3] 0.45% | [4] 2.05% | [5] 3.55% | [6] -6.55%

CCOC(=O)CCCS(C)(=O)=O
inactive: [1] -26.5% | [2] -19.6% | [3] -32% | [4] -17.9% | [5] -1.95% | [6] 7.3%

CN(c1ccccc1)c1ncnc2c1ncn2C
inactive: [1] 2.65% | [2] -0.65% | [3] 1.75% | [4] -4.7% | [5] 29.9% | [6] 4.1%

NC(CSC(c1ccccc1)(c1ccccc1)c1ccccc1)C(=O)O (stereo not given)
inactive: [1] 1.4% | [2] -18.8% | [3] -28.9% | [4] 20.8% | [5] -8.25% | [6] -42.2%

CC1=CC(C)(C)NC(=S)N1c1ccc(S(=O)(=O)O)c2cccc(S(=O)(=O)O)c12
inactive: [1] -4.8% | [2] -5.25% | [3] -13.1% | [4] -30.9% | [5] 4.3% | [6] -33.1%

CC1CCCCN1C(=S)Nc1ccc(S(=O)(=O)N2CCCCC2)cc1 (stereo not given)
inactive: [1] -18.6% | [2] -29.2% | [3] -5.75% | [4] -11.2% | [5] -19.1% | [6] -18.7%

COc1ccc(OC)c(/C=C2\CCc3ccccc3C2=O)c1
inactive: [1] 17.4% | [2] -30.1% | [3] 27.5% | [4] 7.4% | [5] 47.7% | [6] -23.6%

O=[N+]([O-])c1ccc(/C=C/C=C/c2ccccc2)c(Cl)c1
inactive: [1] -8.75% | [2] -18.3% | [3] -3.4% | [4] -45.1% | [5] -4.85% | [6] -11.4%

CCCC(C)OCC(=O)O (stereo not given)
inactive: [1] 31.6% | [2] -3.4% | [3] 1.55% | [4] 4.35% | [5] -1.25% | [6] -7.1%

COc1cc2c(cc1O)CC[C@@H]1C2CC[C@@]2(C)C1CC[C@@H]2O (stereo not given in full)
inactive: [1] -11.6% | [2] -13.4% | [3] -15.2% | [4] -26.6% | [5] -13.8% | [6] 18.3%

COc1ccc(C(=O)C(Br)C(Br)C(=O)O)cc1 (stereo not given)
inactive: [1] 24.6% | [2] 24.4% | [3] 6.35% | [4] -64.7% | [5] 5.45% | [6] 38.9%

O=S(=O)(Cc1ccccc1)c1ccccc1
inactive: [1] 4.6% | [2] 1.1% | [3] 2.1% | [4] -0.8% | [5] -17.5% | [6] 23.9%

C#CC(C(C)C)N(CCO)CCCC (stereo not given)
inactive: [1] 11.2% | [2] 4.55% | [3] 8.3% | [4] 7.35% | [5] 26.7% | [6] 16%

CCOC(=O)C(CCC(C)C)C(=O)OCC
inactive: [1] -7.55% | [2] 7.85% | [3] -9.65% | [4] -53.4% | [5] 4.6% | [6] 2.6%

O=C(O)c1cc([N+](=O)[O-])ccc1Cl
inactive: [1] 27.9% | [2] 11.2% | [3] 7.15% | [4] 21% | [5] 21.9% | [6] 34.4%

O=C(OCC(O)C1OC(c2ccccc2)OC(COC(=O)c2ccccc2)C1O)c1ccccc1 (stereo not given)
inactive: [1] 5.85% | [2] 4.85% | [3] 13.6% | [4] 16.6% | [5] 1% | [6] 11.9%

CC(C)CCCC(=O)O
inactive: [1] -9.7% | [2] -7.5% | [3] -1.25% | [4] 27.8% | [5] -2.95% | [6] -13.8%

CCC/C=C(/C(C)=O)C(=O)OCC
inactive: [1] 18.9% | [2] -4.6% | [3] -7% | [4] 0.2% | [5] -19.8% | [6] -6.75%

O=C(O)CSCSCC(=O)O
inactive: [1] 1.45% | [2] -26.4% | [3] -8.8% | [4] 20.2% | [5] 4.8% | [6] 3.1%

COc1cc(/C=C/C(=O)c2ccccc2)cc(OC)c1OC
inactive: [1] -4.7% | [2] -5.8% | [3] -3% | [4] 34.5% | [5] -18.1% | [6] -2.3%

O=C(NN=C1CCCCC1)C(=O)NN=C1CCCCC1
inactive: [1] 34.1% | [2] 13.6% | [3] 13.5% | [4] -20.7% | [5] 10% | [6] 28.6%

N#CSc1cc(S(N)(=O)=O)ccc1N
inactive: [1] 5.65% | [2] -10.2% | [3] 4.05% | [4] -5.35% | [5] -1% | [6] 32%

Nc1ccc(C(=O)c2ccc(N)c(Br)c2)cc1Br
inactive: [1] 15% | [2] -0.85% | [3] 6.6% | [4] -77.9% | [5] 43.3% | [6] 4.05%

CC(=O)Cc1ccc(-c2ccccc2)cc1
inactive: [1] 18.4% | [2] 14.8% | [3] 8.3% | [4] -25.4% | [5] 10.3% | [6] 24.6%

CCS(=O)(=O)CCCl
inactive: [1] 12.2% | [2] -5.1% | [3] 2.3% | [4] 5.9% | [5] 0.95% | [6] 5.85%

CCOc1ccc2[nH]c(=S)sc2c1
inactive: [1] 35.5% | [2] 12.9% | [3] 29.9% | [4] 15.5% | [5] -1.5% | [6] 21.4%

O=C1C=C(O)C(=O)C=C1O
inactive: [1] 4.45% | [2] -10.2% | [3] 14.9% | [4] 0.4% | [5] -2.35% | [6] 28.5%

NCC(=O)CCC(=O)O
inactive: [1] 6.3% | [2] -3.7% | [3] 0.5% | [4] -4.95% | [5] -0.85% | [6] -1.4%

C/C(=C\c1ccc([N+](=O)[O-])cc1)C(=O)O
inactive: [1] 23.6% | [2] 23.1% | [3] 19.2% | [4] 12.2% | [5] 31.4% | [6] 47.5%
